According to PubChem BioAssay (Tox21):
Results filed as inconclusive are left out. Calls of active or inactive are those of the source. Unless noted, calls follow the shape of the dose curve; as a rule, active = well fitted curve in the direction sought with a large enough effect in the repeat runs; inconclusive = weak or mixed curves; inactive = no such curve, though single readings can be large; an effect the other way counts as inactive or inconclusive.

How the values were obtained:
[1] = target: Peroxisome proliferator-activated receptor gamma (Homo sapiens) (UniProt P37231); experiment: qHTS assay to identify small molecule agonists of the peroxisome proliferator-activated receptor gamma (PPARg) signaling pathway (AID 743094; active = well fitted activation curve with a large enough effect in the signal ratio in the repeat runs, not every such curve was filed as active; the % refers to the signal ratio)
Chain of Peroxisome proliferator-activated receptor gamma (Homo sapiens) (P37231 whole entry, looked up): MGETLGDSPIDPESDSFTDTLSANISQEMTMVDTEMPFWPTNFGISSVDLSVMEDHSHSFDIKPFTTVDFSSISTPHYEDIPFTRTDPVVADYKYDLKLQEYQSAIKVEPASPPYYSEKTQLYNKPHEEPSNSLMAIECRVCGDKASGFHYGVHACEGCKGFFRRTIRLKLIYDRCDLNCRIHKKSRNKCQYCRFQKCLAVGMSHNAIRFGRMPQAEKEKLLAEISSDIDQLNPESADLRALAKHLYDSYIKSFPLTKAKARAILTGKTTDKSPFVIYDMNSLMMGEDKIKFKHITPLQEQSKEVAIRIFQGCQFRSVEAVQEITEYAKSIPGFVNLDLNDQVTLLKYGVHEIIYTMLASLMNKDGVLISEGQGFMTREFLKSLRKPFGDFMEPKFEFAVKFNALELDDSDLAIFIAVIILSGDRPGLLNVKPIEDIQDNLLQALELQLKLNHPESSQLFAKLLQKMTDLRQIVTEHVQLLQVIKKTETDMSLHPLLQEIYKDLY
Outline: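 Beta-lactamase FRET fluorescence was the read-out after a 1 h room-temperature substrate step, following 17 h compound treatment at 37C of HEK293H cells expressing a UAS-driven bla reporter responsive to PPARg.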

[2] = qHTS assay to identify small molecule antagonists of the peroxisome proliferator-activated receptor gamma (PPARg) signaling pathway - cell viability counter screen (AID 743194); also: nearly all actives have a fitted effect of over 55% in size
Outline: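 Cytotoxicity counter screen in PPARg-bla HEK293H cells, same wells as reporter assay. Compounds plus 50 nM rosiglitazone (final) for 17 h at 37 C, then viability read by CellTiter-Glo luminescence.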

[3] = qHTS assay for small molecule agonists of the antioxidant response element (ARE) signaling pathway - cell viability counter screen (AID 743203; calls by dose curve; also: nearly all actives have a fitted effect of over 55% in size; also: potency is read from the fitted curve at half-maximal effect)
Outline: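 HepG2 cells carrying ARE-driven beta-lactamase; 2,000 cells/well; 5 hrs plating; compound pinned from DMSO; 16 hrs 37C/5% CO2; CellTiter-Glo added; 30 min RT; luminescence.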

[4] = qHTS assay for small molecule activators of the heat shock response signaling pathway - cell viability counter screen (AID 743209); also: nearly all actives have a fitted effect of over 50% in size
Outline: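 Luminescence from CellTiter-Glo, added after the beta-lactamase FRET read, gave the viability signal. Cells were HSE-bla HeLa treated with DMSO-dissolved compounds for 5 h at 37 C following overnight plating.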

[5] = qHTS assay for small molecule activators of the heat shock response signaling pathway (AID 743210; active = well fitted activation curve with a large enough effect in the signal ratio in the repeat runs, with a control signal flat, not every such curve was filed as active; the % refers to the signal ratio; also: series mostly up to about 63 µM)
Outline: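 HSE-bla HeLa cells (beta-lactamase reporter under heat shock response elements), plated overnight, then exposed to compounds 5 h at 37 C; LiveBLAzer B/G FRET substrate added, 2.5 h at room temperature, fluorescence intensity read.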

[6] = qHTS assay to identify small molecule agonists of the peroxisome proliferator-activated receptor delta (PPARd) signaling pathway - cell viability counter screen (AID 743211); also: nearly all actives have a fitted effect of over 55% in size; also: potency is read from the fitted curve at half-maximal effect
Outline: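 Viability was measured as CellTiter-Glo luminescence (30 min, room temperature) in the same wells as the beta-lactamase readout. GeneBLAzer PPARd UAS-bla HEK293H cells received compound after 5 h plating and were incubated 17 h at 37 C.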

[7] = qHTS assay to identify small molecule antagonists of the peroxisome proliferator-activated receptor delta (PPARd) signaling pathway - cell viability counter screen (AID 743213); also: nearly all actives have a fitted effect of over 50% in size; also: potency is read from the fitted curve at half-maximal effect
Outline: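 Same-well viability: cells pre-incubated 5 h, dosed with compound plus 300 nM L165041, kept 17 h at 37 C, FRET substrate 2 h RT, then CellTiter-Glo 30 min RT and luminescence.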

[8] = qHTS assay to identify small molecule agonists of the farnesoid-X-receptor (FXR) signaling pathway - cell viability counter screen (AID 743218); also: nearly all actives have a fitted effect of over 45% in size; also: potency is read from the fitted curve at half-maximal effect
Outline: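 HEK 293T FXR-bla cells; 5 h pre-incubation, 16 h compound exposure at 37 C; LiveBLAzer substrate 2 h RT, then CellTiter-Glo 30 min RT, luminescence.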

[9] = qHTS assay to identify small molecule antagonists of the farnesoid-X-receptor (FXR) signaling pathway - cell viability counter screen (AID 743221; active = well fitted cell-killing curve with a large enough effect in the repeat runs, not every such curve was filed as active; also: nearly all actives have a fitted effect of over 50% in size; also: potency is read from the fitted curve at half-maximal effect)
Outline: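 Cytotoxicity counter screen run in the FXR-bla reporter wells: HEK 293T cells exposed to compound with 50 uM (final) chenodeoxycholic acid for 16 h, 37 C, then viability measured by CellTiter-Glo luminescence after 30 min, room temperature.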

[10] = target: Vitamin D3 receptor (Homo sapiens) (UniProt P11473); experiment: qHTS assay to identify small molecule agonists of the vitamin D receptor (VDR) signaling pathway (AID 743222; calls by dose curve)
Chain of Vitamin D3 receptor (Homo sapiens) (P11473 whole entry, looked up): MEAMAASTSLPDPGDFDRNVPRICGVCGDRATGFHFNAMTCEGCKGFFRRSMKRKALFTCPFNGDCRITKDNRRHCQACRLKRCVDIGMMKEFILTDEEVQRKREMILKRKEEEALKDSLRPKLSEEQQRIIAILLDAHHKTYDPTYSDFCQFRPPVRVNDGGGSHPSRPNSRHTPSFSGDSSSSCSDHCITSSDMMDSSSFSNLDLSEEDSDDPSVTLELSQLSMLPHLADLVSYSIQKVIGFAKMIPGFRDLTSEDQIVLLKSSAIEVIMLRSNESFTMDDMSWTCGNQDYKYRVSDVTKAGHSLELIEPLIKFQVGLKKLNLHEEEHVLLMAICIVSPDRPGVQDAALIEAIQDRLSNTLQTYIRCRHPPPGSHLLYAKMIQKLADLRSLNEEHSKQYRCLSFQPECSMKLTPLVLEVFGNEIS
Outline: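 VDR-bla cells, 2,000/well; 4 h preincubation 37C; cpd (DMSO) 16 h; LiveBLAzer B/G substrate 2 h RT; fluorescence intensity read.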

[11] = target: Vitamin D3 receptor (Homo sapiens) (UniProt P11473); experiment: qHTS assay to identify small molecule antagonists of the vitamin D receptor (VDR) signaling pathway (AID 743223; active = well fitted inhibition curve with a large enough effect in the signal ratio in the repeat runs, not every such curve was filed as active; the % refers to the signal ratio)
Outline: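 Antagonist mode: compound added to VDR-bla cells alongside agonist 1alpha,25-dihydroxyvitamin D3 (3 nM final), incubation 16 h at 37C. Read-out is LiveBLAzer FRET fluorescence, 2 h at room temperature.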

[12] = qHTS assay for small molecule agonists of the antioxidant response element (ARE) signaling pathway (AID 743202; active = well fitted activation curve with a large enough effect in the signal ratio in the repeat runs, not every such curve was filed as active; the % refers to the signal ratio; also: potency is read from the fitted curve at half-maximal effect)
Outline: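 ARE-bla HepG2 cells (beta-lactamase reporter under the antioxidant response element), plated 5 hours, then exposed to compounds 16 hours at 37 C. LiveBLAzer B/G FRET substrate added for 2 hours at room temperature; fluorescence intensity read.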

[13] = target: Peroxisome proliferator-activated receptor delta (Homo sapiens) (UniProt Q03181); experiment: qHTS assay to identify small molecule agonists of the peroxisome proliferator-activated receptor delta (PPARd) signaling pathway (AID 743212; calls by dose curve)
Chain of Peroxisome proliferator-activated receptor delta (Homo sapiens) (Q03181 whole entry, looked up): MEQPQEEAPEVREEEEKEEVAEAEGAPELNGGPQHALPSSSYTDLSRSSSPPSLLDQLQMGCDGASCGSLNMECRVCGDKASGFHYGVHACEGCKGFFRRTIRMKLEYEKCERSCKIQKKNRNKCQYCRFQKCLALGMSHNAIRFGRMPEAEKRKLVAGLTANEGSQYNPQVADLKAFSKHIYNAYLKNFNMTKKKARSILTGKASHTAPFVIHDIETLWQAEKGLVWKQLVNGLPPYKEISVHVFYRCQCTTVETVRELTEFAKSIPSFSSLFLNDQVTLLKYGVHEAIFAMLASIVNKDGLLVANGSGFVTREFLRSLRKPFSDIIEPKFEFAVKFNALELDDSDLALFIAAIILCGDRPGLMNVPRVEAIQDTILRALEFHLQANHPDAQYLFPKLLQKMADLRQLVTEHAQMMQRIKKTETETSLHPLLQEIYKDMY
Outline: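 GeneBLAzer UAS-bla HEK293H cells carrying a PPARδ construct were exposed to compounds at 37 °C. Beta-lactamase activity was read by FRET fluorescence after 2 h at room temperature with LiveBLAzer B/G substrate.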

[14] = target: Peroxisome proliferator-activated receptor delta (Homo sapiens) (UniProt Q03181); experiment: qHTS assay to identify small molecule antagonists of the peroxisome proliferator-activated receptor delta (PPARd) signaling pathway (AID 743215; active = well fitted inhibition curve with a large enough effect in the signal ratio in the repeat runs, not every such curve was filed as active; the % refers to the signal ratio;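 also: cells stimulated with agonist L165041 at 300 nM final during compound exposure; series mostly up to about 62 µM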)
Outline: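 Read-out is beta-lactamase FRET fluorescence, measured 2 h after substrate addition at room temperature. Beforehand, UAS-bla HEK293H cells carrying the PPARd reporter were exposed to compounds with L165041 at 300 nM final for 17 h at 37 C.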

[15] = target: Peroxisome proliferator-activated receptor gamma (Homo sapiens) (UniProt P37231); experiment: qHTS assay to identify small molecule antagonists of the peroxisome proliferator-activated receptor gamma (PPARg) signaling pathway (AID 743191; calls by dose curve; also: nearly all actives have a fitted effect of over 30% in size; also: potency is read from the fitted curve at half-maximal effect)
Outline: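 GeneBLAzer PPARg UAS-bla HEK293H cells, 5 h post-plating, exposed to compounds 17 h at 37C. LiveBLAzer B/G FRET substrate added for 1 h at room temperature; beta-lactamase reporter read by fluorescence intensity.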

[16] = qHTS assay to identify small molecule that activate the aryl hydrocarbon receptor (AhR) signaling pathway - cell viability counter screen (AID 743086); also: nearly all actives have a fitted effect of over 45% in size; also: potency is read from the fitted curve at half-maximal effect
Outline: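 HepG2-AhR-luc (HG2L7.5c1) cells, 4000/well, treated 24 h at 37 C with compound; viability measured as CellTiter-Fluor fluorescence after 30 min in the same wells as the luciferase read.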

[17] = target: Bile acid receptor (Homo sapiens) (UniProt Q96RI1); experiment: qHTS assay to identify small molecule antagonists of the farnesoid-X-receptor (FXR) signaling pathway (AID 743217; active = well fitted inhibition curve with a large enough effect in the signal ratio in the repeat runs, not every such curve was filed as active; the % refers to the signal ratio; also: potency is read from the fitted curve at half-maximal effect)
Chain of Bile acid receptor (Homo sapiens) (Q96RI1 whole entry, looked up): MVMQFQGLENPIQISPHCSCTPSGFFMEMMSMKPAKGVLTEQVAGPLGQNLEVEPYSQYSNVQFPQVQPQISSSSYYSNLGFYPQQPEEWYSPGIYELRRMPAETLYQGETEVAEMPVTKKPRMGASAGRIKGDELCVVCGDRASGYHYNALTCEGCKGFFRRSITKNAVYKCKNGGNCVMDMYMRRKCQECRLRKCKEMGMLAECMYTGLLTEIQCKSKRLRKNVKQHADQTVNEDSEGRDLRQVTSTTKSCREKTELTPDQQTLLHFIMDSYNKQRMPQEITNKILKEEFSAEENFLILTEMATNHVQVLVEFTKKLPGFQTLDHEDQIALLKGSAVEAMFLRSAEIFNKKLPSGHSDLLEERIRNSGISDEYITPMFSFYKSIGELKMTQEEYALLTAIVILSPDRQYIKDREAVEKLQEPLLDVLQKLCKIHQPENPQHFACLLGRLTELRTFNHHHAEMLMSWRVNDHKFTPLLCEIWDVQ
Outline: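 HEK 293T FXR-UAS-bla, 5000 cells/well; compound + CDCA 50 uM final; 16 h, 37 °C; B/G FRET substrate 2 h RT; fluorescence.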

[18] = target: Bile acid receptor (Homo sapiens) (UniProt Q96RI1); experiment: qHTS assay to identify small molecule agonists of the farnesoid-X-receptor (FXR) signaling pathway (AID 743220; active = well fitted activation curve with a large enough effect in the signal ratio in the repeat runs, not every such curve was filed as active; the % refers to the signal ratio)
Outline: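 Beta-lactamase reporter under UAS control in GeneBLAzer FXR HEK 293T cells (5000/well) measured with LiveBLAzer FRET substrate after 2 h at room temperature. Compound exposure lasted 16 h at 37C.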

[19] = target: Aryl hydrocarbon receptor (Homo sapiens) (UniProt P35869); experiment: qHTS assay to identify small molecule that activate the aryl hydrocarbon receptor (AhR) signaling pathway (AID 743085);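 also: HG2L7.5c1 human HepG2 liver cells with stably integrated DRE-driven firefly reporter; series mostly up to about 70 µM; nearly all actives have a fitted effect of over 15% in size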
Chain of Aryl hydrocarbon receptor (Homo sapiens) (P35869 whole entry, looked up): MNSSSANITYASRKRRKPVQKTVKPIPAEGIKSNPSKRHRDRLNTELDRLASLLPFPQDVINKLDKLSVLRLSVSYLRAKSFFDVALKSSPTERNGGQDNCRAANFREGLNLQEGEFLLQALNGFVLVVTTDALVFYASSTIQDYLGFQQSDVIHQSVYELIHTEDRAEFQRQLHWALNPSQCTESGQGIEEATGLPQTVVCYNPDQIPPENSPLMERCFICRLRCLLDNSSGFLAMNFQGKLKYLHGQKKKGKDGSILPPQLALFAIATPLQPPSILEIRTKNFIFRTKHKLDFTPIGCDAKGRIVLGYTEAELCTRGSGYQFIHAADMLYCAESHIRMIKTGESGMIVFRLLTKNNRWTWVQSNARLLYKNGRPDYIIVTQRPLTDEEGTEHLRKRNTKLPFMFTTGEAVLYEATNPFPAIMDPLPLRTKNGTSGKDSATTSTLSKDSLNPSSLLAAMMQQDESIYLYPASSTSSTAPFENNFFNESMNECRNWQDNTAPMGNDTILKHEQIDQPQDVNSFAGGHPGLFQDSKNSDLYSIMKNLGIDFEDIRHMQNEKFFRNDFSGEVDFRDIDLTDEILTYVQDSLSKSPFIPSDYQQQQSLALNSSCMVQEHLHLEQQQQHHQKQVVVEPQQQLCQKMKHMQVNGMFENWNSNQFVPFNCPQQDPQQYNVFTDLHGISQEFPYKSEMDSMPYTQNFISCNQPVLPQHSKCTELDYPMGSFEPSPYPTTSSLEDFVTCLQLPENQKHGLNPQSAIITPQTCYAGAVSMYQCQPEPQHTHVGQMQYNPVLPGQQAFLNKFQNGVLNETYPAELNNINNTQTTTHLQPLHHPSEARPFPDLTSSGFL
Outline: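 Luminescence (ONE-Glo) from a dioxin-responsive-element luciferase reporter in HG2L7.5c1 HepG2 cells after 24 hr compound exposure at 37C; viability measured by CellTiter-Fluor fluorescence beforehand.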

Measured: Potency

COc1ccc(C(=O)c2cccc(O)c2)c(OC)c1
inactive: [1] | [2] | [3] | [4] | [5] | [6] | [7] | [8] | [9] | [10] | [11]

O=C1OCCN1/N=C/c1ccc([N+](=O)[O-])o1
inactive: [1] | [2] | [4] | [5] | [6] | [13] | [14] | [8] | [9] | [10]
active: [12] 15 µM

CCOC(=O)N1CCC(n2c(=O)[nH]c3cc(Cl)ccc32)CC1
active: [12] 6.68 µM
inactive: [15] | [2] | [3] | [4] | [5] | [6] | [8] | [9] | [11]

Cn1c(=O)c2c(ncn2CC(=O)O)n(C)c1=O
inactive: [15] | [2] | [3] | [4] | [6] | [7] | [8] | [10] | [11]

COCCOC
inactive: [16] | [2] | [3] | [4] | [5] | [6] | [7] | [17] | [8] | [18] | [9] | [10] | [11]

CN1Cc2cc(C(=O)N3CCC(C4CCNCC4)CC3)ccc2N[C@@H](CC(=O)O)C1=O
inactive: [15] | [2] | [4] | [5] | [13] | [7] | [14] | [8] | [9]

O=C(CCCN1CCN(c2ccc(F)cc2)CC1)NC1c2ccccc2CSc2ccccc21 (stereo unspecified)
inactive: [19] | [4] | [5] | [13] | [18]
active: [6] 9.44 µM | [7] 8.41 µM | [8] 10.6 µM | [9] 26.6 µM

COC(=O)c1cc(S(N)(=O)=O)ccc1OC
inactive: [15] | [2] | [12] | [5] | [17] | [8] | [18] | [9] | [10] | [11]

CCOCCn1c(C2CCN(CCc3ccc(C(C)(C)C(=O)O)cc3)CC2)nc2ccccc21
inactive: [2] | [12] | [3] | [4] | [5] | [6] | [13] | [17] | [8] | [18] | [9] | [10] | [11]

Cc1ccc(Nc2nccc(N(C)c3ccc4c(C)n(C)nc4c3)n2)cc1S(N)(=O)=O
active: [16] 23.7 µM | [15] 26.6 µM
inactive: [4] | [5] | [9] | [10] | [11]

CC1=C(/C=C/C(C)=C\C=C\C(C)=C\C(=O)O)C(C)(C)CCC1
inactive: [19] | [16] | [15] | [2] | [3] | [4] | [5] | [7] | [8] | [9] | [11]

O=C(C(=O)c1ccccc1)c1ccccc1
inactive: [16] | [2] | [5] | [7] | [9]

C/C(=N/NC(=O)c1ccncc1)C(=O)O
inactive: [15] | [3] | [4] | [5] | [6] | [13] | [14] | [8] | [11]

O=C(O)c1c(O)c(-c2ccccc2)nc2ccccc12
active: [17] 16.8 µM
inactive: [2] | [12] | [3] | [4] | [5] | [6] | [13] | [18] | [9] | [10] | [11]

COc1cc2ncnc(Nc3ccc(F)c(Cl)c3)c2cc1OCCCN1CCOCC1
inactive: [16] | [1] | [2] | [5] | [18] | [10] | [11]
active: [6] 29.8 µM

CCNC(=O)N1CCN(CCCC(c2ccc(F)cc2)c2ccc(F)cc2)CC1
inactive: [2] | [3] | [4] | [5] | [13] | [9] | [11]
active: [16] 13.3 µM

CC(=O)N(c1onc(C)c1C)S(=O)(=O)c1ccc(N)cc1
inactive: [2] | [12] | [3] | [4] | [5] | [6] | [17] | [8] | [18] | [9] | [10]

CCCCC/C(=C\c1ccccc1)CO
inactive: [19] | [16] | [1] | [3] | [4] | [5] | [6] | [13] | [8] | [18] | [9] | [10] | [11]

CCCCC(CC)CNCC(CC)CCCC (stereo unspecified)
inactive: [2] | [12] | [3] | [4] | [5] | [6] | [13] | [7] | [14] | [17] | [8] | [18] | [9] | [10] | [11]

CO[C@@]12[C@H](COC(N)=O)C3=C(C(=O)C(C)=C(N)C3=O)N1C[C@@H]1N[C@@H]12
active: [3] 16.8 µM
inactive: [5] | [6] | [13] | [7] | [8] | [18]

CCCCC(CC)C(=O)OCCOCCOCCOCCOC(=O)C(CC)CCCC (stereo unspecified)
inactive: [19] | [16] | [1] | [2] | [12] | [3] | [4] | [5] | [6] | [13] | [7] | [18] | [9] | [10] | [11]
